Common to all, as to experiment: yeast three-hybrid, YBZ-1, SC-Leu-His + 0.5 mM 3-AT, 4 days
What all share (conditions): tags: N-Gal4 AD-HA kept; label: inside an RPR1-promoter hybrid RNA with tandem MS2 sites; ssRNA

The target of assay [1] is T1, PUM1 PUF domain R6-HWR (Homo sapiens, UniProt Q14671 828-1176, N1043H;Y1044W;Q1047R).
T1 sequence: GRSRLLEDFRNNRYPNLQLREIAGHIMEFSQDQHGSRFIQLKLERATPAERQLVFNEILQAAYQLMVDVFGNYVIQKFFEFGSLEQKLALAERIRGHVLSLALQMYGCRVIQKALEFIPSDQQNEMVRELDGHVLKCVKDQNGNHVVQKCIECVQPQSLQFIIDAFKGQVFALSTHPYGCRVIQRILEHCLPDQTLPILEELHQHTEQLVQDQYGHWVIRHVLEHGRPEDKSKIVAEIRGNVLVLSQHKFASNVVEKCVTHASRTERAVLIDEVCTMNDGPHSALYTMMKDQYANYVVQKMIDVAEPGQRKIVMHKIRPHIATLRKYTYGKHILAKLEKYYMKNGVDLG
In outline:
(§1)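 Sequencing with Illumina followed PCR amplification of the repeat regions from transformants grown four days on SC-Leu (input) or SC-Leu-His + 0.5 mM 3-AT (selection). The transformants were strain YBZ-1 with a LexA–MS2 coat fusion and a HIS3 reporter, carrying Pumilio-1 PUF domain libraries and matching RNA elements. The interaction score is the log change in variant frequency from input to selection, computed in log2 with a pseudocount of 1 for absent variants.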

In assay [2] the target is T2, PUM1 PUF domain R6-FWI (Homo sapiens, UniProt Q14671 828-1176, N1043F;Y1044W;Q1047I).
T2 sequence: T1 sequence with H216F, R220I
The method, boiled down:
as §1

The target of assay [3] is PUM1 PUF domain R7-KFN (Homo sapiens, UniProt Q14671 828-1176, S1079K;N1080F;E1083N). The method, boiled down: as §1
Assay [4] addresses PUM1 PUF domain R7-QCR (Homo sapiens, UniProt Q14671 828-1176, S1079Q;N1080C;E1083R). In outline: as §1
For assay [5], the target named is PUM1 PUF domain R3-VFG (Homo sapiens, UniProt Q14671 828-1176, C935V;R936F;Q939G). The method, boiled down:
as §1

Assay [6] has as its target PUM1 PUF domain R3-RPR (Homo sapiens, UniProt Q14671 828-1176, C935R;R936P;Q939R). In outline: as §1
Assay [7] has as its target PUM1 PUF domain R5-DFR (Homo sapiens, UniProt Q14671 828-1176, C1007D;R1008F;Q1011R). In outline:
as §1

Assay [8] deals with PUM1 PUF domain R1-TWR (Homo sapiens, UniProt Q14671 828-1176, S863T;R864W;Q867R). The method, boiled down: as §1
Assay [9] concerns the target PUM1 PUF domain R4-HNV (Homo sapiens, UniProt Q14671 828-1176, N971H;H972N;Q975V). In outline:
as §1

Assay [10] concerns the target PUM1 PUF domain R4-TPQ (Homo sapiens, UniProt Q14671 828-1176, N971T;H972P). The method, boiled down: as §1

We go through six sequences from publication PMC8384837, “Expanding the binding specificity for RNA recognition by a PUF domain”.

Where a chain is given by its changes, count along the chain named.

Chain of PUM1 PUF domain R1-TWR (Q14671 828-1176 S863T/R864W/Q867R): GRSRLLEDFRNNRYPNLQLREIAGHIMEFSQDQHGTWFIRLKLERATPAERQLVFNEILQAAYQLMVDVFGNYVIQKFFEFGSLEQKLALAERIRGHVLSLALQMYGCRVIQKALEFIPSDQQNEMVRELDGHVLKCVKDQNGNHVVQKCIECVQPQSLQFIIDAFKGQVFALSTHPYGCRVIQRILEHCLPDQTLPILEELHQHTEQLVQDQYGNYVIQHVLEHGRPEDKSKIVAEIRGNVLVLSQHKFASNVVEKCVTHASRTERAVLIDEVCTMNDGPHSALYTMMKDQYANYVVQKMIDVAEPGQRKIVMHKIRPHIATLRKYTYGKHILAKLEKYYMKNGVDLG
Chain of PUM1 PUF domain R3-VFG (Q14671 828-1176 C935V/R936F/Q939G): as the sequence (Q14671 828-1176 S863T/R864W/Q867R) above, with T36S, W37R, R40Q, C108V, R109F, Q112G counted along it
Chain of PUM1 PUF domain R3-RPR (Q14671 828-1176 C935R/R936P/Q939R): as the sequence (Q14671 828-1176 S863T/R864W/Q867R) above, with T36S, W37R, R40Q, C108R, R109P, Q112R counted along it
Chain of PUM1 PUF domain R5-DFR (Q14671 828-1176 C1007D/R1008F/Q1011R): as the sequence (Q14671 828-1176 S863T/R864W/Q867R) above, with T36S, W37R, R40Q, C180D, R181F, Q184R counted along it
Chain of PUM1 PUF domain R4-HNV (Q14671 828-1176 N971H/H972N/Q975V): as the sequence (Q14671 828-1176 S863T/R864W/Q867R) above, with T36S, W37R, R40Q, N144H, H145N, Q148V counted along it
Chain of PUM1 PUF domain R4-TPQ (Q14671 828-1176 N971T/H972P): as the sequence (Q14671 828-1176 S863T/R864W/Q867R) above, with T36S, W37R, R40Q, N144T, H145P counted along it

For “GGCUAGAACUAGUGGAUCCCCCGGCGCCCGGCGGCUCGAGCCCGGGUAAGUGAAAAUAGUCUGCAUGCCGCCGGGCGCCAUGCCUGCAGGUCGACUCUAGAAAACAUG”, the binding signal is 1.35 log2 enrichment (interaction score) in [1] and 3.65 log2 enrichment (interaction score) in assay [2]. On to “GGCUAGAACUAGUGGAUCCCCCGGCGCCCGGCGGCUCGAGCCCGGGUAAGUCUAAAUAGUCUGCAUGCCGCCGGGCGCCAUGCCUGCAGGUCGACUCUAGAAAACAUG”, for which the binding signal in assay [3] is 3.14 log2 enrichment (interaction score); in assay [4] it was 3.59 log2 enrichment (interaction score). Consider “GGCUAGAACUAGUGGAUCCCCCGGCGCCCGGCGGCUCGAGCCCGGGUAAGUGUAAUUAGUCUGCAUGCCGCCGGGCGCCAUGCCUGCAGGUCGACUCUAGAAAACAUG”, for which the figures for the binding signal in assay [5] and in [6] were 4.61 log2 enrichment (interaction score) and 5.3 log2 enrichment (interaction score), respectively. Consider “GGCUAGAACUAGUGGAUCCCCCGGCGCCCGGCGGCUCGAGCCCGGGUAAGUGUCAAUAGUCUGCAUGCCGCCGGGCGCCAUGCCUGCAGGUCGACUCUAGAAAACAUG”, for which, in [7], the binding signal is 5.27 log2 enrichment (interaction score). Turning to “GGCUAGAACUAGUGGAUCCCCCGGCGCCCGGCGGCUCGAGCCCGGGUAAGUGUAAAUCGUCUGCAUGCCGCCGGGCGCCAUGCCUGCAGGUCGACUCUAGAAAACAUG”, the binding signal in assay [8] is 5.66 log2 enrichment (interaction score).

Consider “GGCUAGAACUAGUGGAUCCCCCGGCGCCCGGCGGCUCGAGCCCGGGUAAGUGUACAUAGUCUGCAUGCCGCCGGGCGCCAUGCCUGCAGGUCGACUCUAGAAAACAUG”, for which the binding signal in assay [9] is 2.63 log2 enrichment (interaction score); in [10] it was 3.39 log2 enrichment (interaction score).
